# Experimental data reported in PubChem BioAssay.
# “And” between values parts separate entries of the source, which are not always exact repeats. Equal entries are not always repeated.
# Test: sensitizers of A549 cells to miR-34 induction, primary screen, imaging, A549 dox-inducible miR-34, nuclei and caspase counts (AID 1347080); further: test concentration not given here
# Conditions: A549 miR-34 inducible, Hoechst nuclei count, 48 h; measured here: relative caspase fold change +Dox/-Dox
row,Structure (SMILES),fold change
1,CC(C)c1c(C(=O)Nc2ccccc2)c(-c2ccccc2)c(-c2ccc(F)cc2)n1CC[C@@H](O)C[C@@H](O)CC(=O)O,1.55
2,CC(C)(C)CC(C)(C)c1ccc(OCCOCC[N+](C)(C)Cc2ccccc2)cc1,1.51 and 1.83 and 3.74
3,CN1[C@@H]2CC(OC(=O)[C@H](CO)c3ccccc3)C[C@H]1[C@@H]1O[C@@H]12 (some centres not stated),1.08 and 0.602 and 0.997
4,CC(C)n1c(/C=C/[C@@H](O)C[C@@H](O)CC(=O)O)c(-c2ccc(F)cc2)c2ccccc21,0.844 and 2.14
5,CN(C)C(=N)N=C(N)N,1.13 and 2.95 and 0.938
6,O=C(O)c1cn(C2CC2)c2cc(N3CCNCC3)c(F)cc2c1=O,1.27 and 3.9 and 0.85
7,COc1ccc(-c2nc3ccc(C4=NNC(=O)CC4C)cc3[nH]2)cc1 (configuration not stated),1.1
8,CS(=O)(=O)c1ccc([C@@H](O)[C@@H](CF)NC(=O)C(Cl)Cl)cc1,0.927 and 1.15
9,C[C@@H](O[C@H]1OCCN(Cc2n[nH]c(=O)[nH]2)[C@H]1c1ccc(F)cc1)c1cc(C(F)(F)F)cc(C(F)(F)F)c1,1.18
10,NCCCC(O)(P(=O)(O)O)P(=O)(O)O,0.419 and 4.85 and 1.52
11,CC1(C)[C@H](C(=O)O)N2C(=O)C[C@H]2S1(=O)=O,0.598 and 0.786 and 1.47
12,O=C(O)CCn1c2c(c3ccccc31)C[C@H](NS(=O)(=O)c1ccc(F)cc1)CC2,0.911
